Read-out in test [1]: UDP glucuronosyltransferase (UGT1A1), UGT1A1 (gene 54658)
Kind of test: LTEA_HepaRG_UGT1A1: Life Technologies and Expression Analysis (LTEA) Assay for UDP glucuronosyltransferase (UGT1A1) using HepaRG (AID 2283538; active = hit-call score of the fitted dose curve at least 0.9, where 1 is the maximum; inactive = score below 0.9). To be noted: mRNA level, 48 h; actives raise or lower the signal. In a few lines: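 Readout is UGT1A1 transcript level by qRT-PCR, normalized to three housekeeping genes, after 48 h chemical treatment of HepaRG cells. Concentrations ran from 100 uM down in half-log steps with 0.5% DMSO, and gain or loss relative to DMSO was fitted.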

Read-out in test [2]: UDP glucuronosyltransferase (UGT1A6), UGT1A6 (gene 54578)
Briefly: LTEA_HepaRG_UGT1A6: Life Technologies and Expression Analysis (LTEA) Assay for UDP glucuronosyltransferase (UGT1A6) using HepaRG (AID 2283539; active = hit-call score of the fitted dose curve at least 0.9, where 1 is the maximum; inactive = score below 0.9). The conditions noted are these: mRNA level, 48 h; actives raise or lower the signal. In a few lines:
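Endpoint is UGT1A6 transcript induction or loss in a human liver cell line, quantified by TaqMan qRT-PCR 48 h after dosing. Concentrations ran from 100 uM downward in half-log steps in 0.5% DMSO; activity was fitted in both directions versus vehicle.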

Read-out in test [3]: X-box binding protein 1 (XBP1), XBP1 (gene 7494)
Briefly: LTEA_HepaRG_XBP1: Life Technologies and Expression Analysis (LTEA) Assay for X-box binding protein 1 (XBP1) using HepaRG (AID 2283540; active = hit-call score of the fitted dose curve at least 0.9, where 1 is the maximum; inactive = score below 0.9). The conditions noted are these: mRNA level, 48 h; actives raise or lower the signal. In a few lines: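 Human HepaRG monolayers receive test chemical for 48 h across an eight-point half-log series starting at 100 uM. XBP1 mRNA gain or loss is scored against DMSO by qRT-PCR.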

Test [4] can be described thus: LTEA_HepaRG_LDH_cytotoxicity: Cytotoxicity Assessment in the Life Technologies and Expression Analysis (LTEA) Assay (AID 2283563).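 As to AC50: LDH activity released into spent culture medium as a marker of cell death.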 In a few lines: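 Human HepaRG hepatic cells are treated with test chemicals for 48 h at up to 100 uM in 0.5% DMSO. Cytotoxicity is scored from medium LDH against the vehicle control.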
The nature of test [5]: Tanguay_ZF_120hpf_MORT_legacy: (Legacy) Oregon State University Tanguay Lab 120 Hour Post-fertilization zebrafish Assay for Mortality (AID 2283633). In a few lines:
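Mortality endpoint from a multiplexed whole-embryo zebrafish screen. Dechorionated wild-type embryos received compound at 6 hpf and remained under static exposure at 28C until 120 hpf, with death noted as a present/absent call.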

Test [6] is described as follows: Tanguay_ZF_120hpf_YSE_legacy: (Legacy) Oregon State University Tanguay Lab 120 Hour Post-fertilization zebrafish Assay for Yolk Sac Edema (AID 2283634). In a few lines:
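Readout: presence or absence of yolk sac edema at 120 hpf, fitted upward against DMSO controls. Exposure ran statically from 6 hpf in dechorionated embryos kept at 28C.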

Test [7] in a line: Tanguay_ZF_120hpf_SNOU_legacy: (Legacy) Oregon State University Tanguay Lab 120 Hour Post-fertilization zebrafish Assay for Snout Malformation (AID 2283637). In a few lines:
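Snout malformation read as a yes/no call on brightfield images of 120 hpf larvae (Tropical 5D strain). Static exposure began at 6 hpf on dechorionated embryos in 0.64% DMSO, with gain of signal analysed versus DMSO controls.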

Test [8] in a line: Tanguay_ZF_120hpf_OTIC_legacy: (Legacy) Oregon State University Tanguay Lab 120 Hour Post-fertilization zebrafish Assay for Otic Vesicle Malformation (AID 2283639). In a few lines: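 Embryos from 5D wild-type adults exposed in plates; DMSO 0.64% v/v final. Sealed, light-protected, 28C, static to 120 hpf. Otic vesicle malformation recorded as binary endpoint; gain-of-signal fitted vs DMSO.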

Test [9] is described as follows: Tanguay_ZF_120hpf_EYE_legacy: (Legacy) Oregon State University Tanguay Lab 120 Hour Post-fertilization zebrafish Assay for Eye Malformation (AID 2283636). In a few lines: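 Read-out is binary presence or absence of eye malformation, scored by brightfield microscopy at 120 hpf. Single larvae were exposed from 6 hpf in embryo medium containing 0.64% DMSO, with DMSO as baseline.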

Test [10] is described as follows: Tanguay_ZF_120hpf_JAW_legacy: (Legacy) Oregon State University Tanguay Lab 120 Hour Post-fertilization zebrafish Assay for Jaw Malformation (AID 2283638). In a few lines: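 Static waterborne exposure of dechorionated wild-type (Tropical 5D) zebrafish from 6 to 120 hpf at 28C, 0.64% DMSO vehicle; 5uM trimethyltin chloride served as positive control. Jaw morphology recorded as binary at 120 hpf.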

Test [11] can be described thus: Tanguay_ZF_120hpf_AXIS_legacy: (Legacy) Oregon State University Tanguay Lab 120 Hour Post-fertilization zebrafish Assay for Body Axis Malformation (AID 2283635). In a few lines: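 Static 6–120 hpf chemical exposure of dechorionated wild-type 5D zebrafish, one per well at 28C; morphology endpoint scored binary at 120 hpf relative to DMSO control.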
Test [12] is described as follows: TOX21_p53_BLA_p2_viability: Viability Assessment in the Tox21 HCT-116 p53 Agonism Beta-lactamase Assay, Phase 2 (AID 2283591).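 Also: actives lower the ATP signal meaning cytotoxicity.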 In a few lines:
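Cytotoxicity readout: CellTiter-Glo ATP luminescence, 30 min at room temperature, after the beta-lactamase read. Cells were HCT116 exposed 16 h at 37C to compounds pin-transferred at 217-fold dilution from DMSO stocks.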

Test [13] has as its target Cellular tumor antigen p53 (Homo sapiens) (UniProt P04637). Kind of test: TOX21_p53_BLA_p2_ratio: Tox21 HCT-116 p53 Agonism Beta-lactamase Assay, Ratio, Phase 2 (AID 2283592). In a few lines:
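An inducible beta-lactamase reporter in HCT116 cells signals p53 pathway activation. After 16 h chemical exposure at 37C, cells load CCF4-AM substrate for 2 h at room temperature; activity is the cleaved/uncleaved emission ratio relative to DMSO.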

A short description of test [14]: TOX21_p53_BLA_p3_viability: Viability Assessment in the Tox21 HCT-116 p53 Agonism Beta-lactamase Assay, Phase 3 (AID 2283593).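 Also: cells exposed to compound for 16 h before reading.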 In a few lines:
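Cellular ATP was quantified by CellTiter-Glo luminescence, read after 30 min at room temperature. Beforehand, HCT116 cells (4000/well) received compound 5 h post-seeding, 217-fold diluted from DMSO, then incubated 16 h at 37C.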

In test [15] the target is Cellular tumor antigen p53 (Homo sapiens) (UniProt P04637). Briefly: TOX21_p53_BLA_p3_ratio: Tox21 HCT-116 p53 Agonism Beta-lactamase Assay, Ratio, Phase 3 (AID 2283596). In a few lines: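 HCT116 p53-bla cells (4000/well) given compound in DMSO (217-fold dilution) after 5 h, incubated 16 h at 37C. CCF4-AM substrate 2 h at room temperature; 460/530 nm emission ratio, gain fitted against DMSO.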
Sequence of Cellular tumor antigen p53 (Homo sapiens) (P04637 whole entry, looked up): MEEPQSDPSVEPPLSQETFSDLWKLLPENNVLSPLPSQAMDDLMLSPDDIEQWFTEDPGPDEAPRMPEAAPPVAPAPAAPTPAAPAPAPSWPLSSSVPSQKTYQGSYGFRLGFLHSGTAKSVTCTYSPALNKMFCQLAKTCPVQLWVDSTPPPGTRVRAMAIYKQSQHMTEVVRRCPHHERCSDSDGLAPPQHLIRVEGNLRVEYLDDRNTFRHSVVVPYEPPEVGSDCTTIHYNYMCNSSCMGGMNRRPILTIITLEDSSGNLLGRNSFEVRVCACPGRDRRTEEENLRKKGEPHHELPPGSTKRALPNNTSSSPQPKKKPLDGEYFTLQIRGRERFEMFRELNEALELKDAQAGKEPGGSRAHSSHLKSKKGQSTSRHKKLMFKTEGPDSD

Test [16] can be described thus: TOX21_p53_BLA_p4_viability: Viability Assessment in the Tox21 HCT-116 p53 Agonism Beta-lactamase Assay, Phase 4 (AID 2283597).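 Also: hits lower the luminescence signal meaning cytotoxicity.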 In a few lines: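 Compound exposure of HCT116 cells lasts 16 h at 37C, 5% CO2, with DMSO stocks diluted 217-fold. Cellular ATP is then quantified by CellTiter-Glo luminescence after 30 min at room temperature.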
Test [17] deals with Cellular tumor antigen p53 (Homo sapiens) (UniProt P04637). Briefly: TOX21_p53_BLA_p5_ratio: Tox21 HCT-116 p53 Agonism Beta-lactamase Assay, Ratio, Phase 5 (AID 2283599). In a few lines:
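Beta-lactamase reporter ratio (blue 460 nm over green 530 nm, 405 nm excitation) after 2 h CCF4-AM loading, in HCT-116 cells exposed 16 h at 37 C to compounds pinned at 217-fold dilution. Increases relative to DMSO baseline scored.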

Test [18] can be described thus: TOX21_p53_BLA_p5_viability: Viability Assessment in the Tox21 HCT-116 p53 Agonism Beta-lactamase Assay, Phase 5 (AID 2283600). In a few lines:
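Counter-readout for cytotoxicity: ATP-dependent luminescence from CellTiter-Glo, read in the beta-lactamase wells after 30 min at RT, following a 16 h compound exposure at 37C.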

Outcome and AC50 data for nine compounds are collected here from PubChem BioAssay (EPA / NIEHS).

As usually defined, the AC50 is the concentration at which the activity in the assay is half-maximal.

Values joined by “and” are separate entries in the source; they are usually repeats but may differ in a detail not shown here. Equal entries are not always repeated. Inconclusive results are not listed. Some structures have more than one record in an assay (separate samples or runs), and their calls can disagree. Active and inactive are the calls of the source. The calls were made as follows, unless noted: active = hit-call score of the fitted dose curve at least 0.9, where 1 is the maximum; inconclusive = response in the unintended direction; inactive = score below 0.9.

`CCCCOC(=O)CCCCC(=O)OCCCC`: the compound was called inactive in test [1], in test [2], in test [3], in test [4], in test [5] and in [6]. Further, the result in [7] and in test [8] was inactive.
`O=NO`: the outcome in test [1], in test [2], in test [3], in [4], in test [5] and in test [6] was inactive. For the same compound, the result in test [9] and in test [7] was inactive.
In the case of `C#CC(O)C(CC)CCCC` (stereo not given), the compound was called inactive in [1], in test [2], in [3], in test [4], in test [5] and in test [9]. Moreover, the compound was called inactive in test [7], in [10] and in [8].
Regarding `CC(C)NCC(O)c1ccc(O)c(O)c1` (stereo not given), in test [1], the AC50 was 0.111 µM (active). Also, the call in [2], in [5], in [6], in test [11], in test [9] and in test [7] was inactive. The compound was classed as inactive in test [10] and in [8].
On to `Cc1c(C)c2c(c(C)c1O)CCC(C)(COc1ccc(CC3SC(=O)NC3=O)cc1)O2` (stereo not given), for which the call in test [1], in test [2], in [3], in test [18], in [5] and in test [9] was inactive. In addition, the outcome in test [7], in test [10] and in test [8] was inactive. In addition, the concentration at half-maximal activity (AC50) in test [4] was 76.3 µM (active); in [12], 74.4 µM (active) and 37.1 µM (active); in test [13] it was 15.4 µM (active) and 28.5 µM (active); in test [14], 73.8 µM (active); in test [15] it was 28.1 µM (active) and 26 µM (active); in test [16] it was 66.4 µM (active) and 34.8 µM (active). Further, the AC50 was 56.1 µM (active) and 34.1 µM (active) in test [17]; 87 µM (active) in test [18].
With `CC(C)c1cccc(C(C)C)c1`, the call in test [1], in test [2], in [3], in test [4], in test [5] and in test [11] was inactive. Moreover, the compound was classed as inactive in [9], in test [10] and in test [8].
`CO[C@@H]1COCC[C@@H]1N[C@@H]1CC[C@@](C(=O)N2CCc3ncc(C(F)(F)F)cc3C2)(C(C)C)C1`: the result in test [1], in [2], in test [3], in test [4], in test [12] and in test [14] was inactive. The outcome in test [18], in [5], in test [9], in [7], in [10] and in test [8] was inactive.
Regarding `O=C(O)CC(O)(CC(=O)O)C(=O)O`, the call in [1], in [2], in test [3], in test [4], in test [5] and in [9] was inactive. Moreover, the result in test [10] and in test [8] was inactive.
Regarding `CC(C)c1cccc(C(C)C)c1NC(=O)NS(=O)(=O)c1cc(C(C)(C)O)co1`, the compound was called inactive in test [1], in test [2], in test [3], in test [4], in test [5] and in test [6]. The outcome in test [9], in test [7], in test [10] and in test [8] was inactive.
